Our source for the binding signal and Kd values is publication PMC5913336, “True equilibrium measurement of transcription factor-DNA binding affinities using automated polarization microscopy”.

The target of one assay is Gsc (Drosophila melanogaster, UniProt P54366 267-356). Description: FP; 33 mM phosphate pH 7.0, 90 mM NaCl, 0.01% Tween 20, 0.1 mM DTT, 0.5% agarose; room temperature. To be noted: tags: N-GST (pGEX-6P-1, kept); dsDNA, one strand shown.
Chain of Gsc (P54366 267-356): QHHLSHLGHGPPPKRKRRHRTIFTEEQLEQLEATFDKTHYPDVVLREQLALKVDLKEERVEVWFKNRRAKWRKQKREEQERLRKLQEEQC
Regarding AATTATTCCGAT, the binding signal is 24.5 Kd / Kd of best base at the position.
Same read-out and setting: for AATTAATCCGTT the value was 1.04 Kd / Kd of best base at the position.
On the same count and under the same terms, the result for AATTAAGCCGAT reads 4.74 Kd / Kd of best base at the position.
Still for that read-out and setting: the result for AAATAATCCGAT reads 4.25 Kd / Kd of best base at the position.
As to AATTAATCCGAT, the Kd is approximately 3.8 nM.
Take AATTAATCCCAT: the binding signal was 1.16 Kd / Kd of best base at the position.
Still for that read-out and setting: the result for AATTAACCCGAT reads 13.1 Kd / Kd of best base at the position; that for AATTAATACGAT, 9.77 Kd / Kd of best base at the position; that for AATTAATCTGAT, 1.95 Kd / Kd of best base at the position.
Same read-out and setting: for AATTAATCCGAC the value was 1.04 Kd / Kd of best base at the position; for AACTAATCCGAT, 2.52 Kd / Kd of best base at the position.
On the same count and under the same terms, for GATTAATCCGAT the value was 1.37 Kd / Kd of best base at the position.
AATTAATCCGGT: the binding signal is 1.99 Kd / Kd of best base at the position.
AATTAATCCGCT: the binding signal is 3.18 Kd / Kd of best base at the position.
The same measure, in the same setting: the result for AATTAATCGGAT reads 3.62 Kd / Kd of best base at the position; that for AATTAATTCGAT, 3.3 Kd / Kd of best base at the position; that for AATTAATCCGAA, 1.15 Kd / Kd of best base at the position.
For the sequence AATCAATCCGAT, the binding signal was 23.5 Kd / Kd of best base at the position.
Turning to AATAAATCCGAT, the binding signal is 8.9 Kd / Kd of best base at the position.
For the sequence AATTTATCCGAT, the binding signal was 12.6 Kd / Kd of best base at the position.
Consider AATTAAACCGAT, for which the binding signal was 9.22 Kd / Kd of best base at the position.
Still for that read-out and setting: for AGTTAATCCGAT the value was 4.01 Kd / Kd of best base at the position; for AATTAATCAGAT, 1.75 Kd / Kd of best base at the position; for CATTAATCCGAT, 4.41 Kd / Kd of best base at the position.
The same measure, in the same setting: for TATTAATCCGAT the value was 2.48 Kd / Kd of best base at the position; for AATTGATCCGAT, 12.6 Kd / Kd of best base at the position; for AATTAATCCGAG, 1.56 Kd / Kd of best base at the position.
On the same count and under the same terms, the result for AATTAATCCAAT reads 1.29 Kd / Kd of best base at the position; that for AATGAATCCGAT, 42.9 Kd / Kd of best base at the position; that for AAGTAATCCGAT, 4.46 Kd / Kd of best base at the position.
For the sequence ACTTAATCCGAT, the binding signal is 10.4 Kd / Kd of best base at the position.
On the same count and under the same terms, for AATTACTCCGAT the value was 24.4 Kd / Kd of best base at the position; for ATTTAATCCGAT, 3.67 Kd / Kd of best base at the position.
Same read-out and setting: for AATTAATCCTAT the value was 2.32 Kd / Kd of best base at the position; for AATTAGTCCGAT, 10.6 Kd / Kd of best base at the position.
Consider AATTCATCCGAT, for which the binding signal is 36.4 Kd / Kd of best base at the position.

The next assay has as its target T1, Optix (Drosophila melanogaster, UniProt Q95RW8 139-229).
T1 sequence: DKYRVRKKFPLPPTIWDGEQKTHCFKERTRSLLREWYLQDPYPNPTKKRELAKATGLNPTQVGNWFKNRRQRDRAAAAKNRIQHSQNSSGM
The assay is described as above. The following applies: tags: N-GST (pGEX-6P-1, kept); dsDNA, one strand shown.
As to AGAGTGATATCT, the binding signal is 3.39 Kd / Kd of best base at the position.
Same read-out and setting: for AGAGCGATAGCT the value was 6.46 Kd / Kd of best base at the position; for AGAGAGATAGCT, 9.88 Kd / Kd of best base at the position; for AGGGTGATAGCT, 5.49 Kd / Kd of best base at the position.
